Source: the supplement of paper PMC3334620
Over roughly 33,000 sequences, “E-score (-0.5 to 0.5)” has its median near -0.036; the highest 2% begin near 0.37. Shown is part of a subset that was picked to be rich in the highest values.

Each sequence was assayed against T1, Yer064c (UniProt P40041) (assay: PBM E-score (8-mer binding enrichment) (E-score (-0.5 to 0.5)); higher = stronger / more preferred TF binding). Conditions: protein concentration: 200 nM; construct: GST-full length.
T1 sequence: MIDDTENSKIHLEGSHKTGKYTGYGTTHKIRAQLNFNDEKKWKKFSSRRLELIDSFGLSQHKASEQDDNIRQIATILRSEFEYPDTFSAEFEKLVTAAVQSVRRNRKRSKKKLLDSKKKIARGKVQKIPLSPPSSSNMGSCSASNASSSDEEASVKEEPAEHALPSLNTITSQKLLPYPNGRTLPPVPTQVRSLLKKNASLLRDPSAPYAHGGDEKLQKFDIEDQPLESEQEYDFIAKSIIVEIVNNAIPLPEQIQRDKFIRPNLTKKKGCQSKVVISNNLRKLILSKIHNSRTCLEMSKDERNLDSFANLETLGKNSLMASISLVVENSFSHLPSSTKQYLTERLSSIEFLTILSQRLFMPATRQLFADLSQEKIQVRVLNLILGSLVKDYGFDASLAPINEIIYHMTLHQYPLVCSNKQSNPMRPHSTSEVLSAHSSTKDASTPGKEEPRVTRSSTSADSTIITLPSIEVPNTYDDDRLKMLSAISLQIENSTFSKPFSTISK
How it was run: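 Universal all-10-mer Agilent arrays, double-stranded by primer extension on fresh or once-stripped slides, were probed with about 100-200 nM GST-tagged yeast transcription factors made by PURExpress. Fluorescent anti-GST detected bound protein, and masliner normalised the scans. E-scores from the Universal PBM Analysis Suite were given to each ungapped eight-base word pooled with its reverse complement.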

| Sequence | PBM E-score |
| --- | --- |
| GATCGTAA | -0.068 |
| CCTGAGGC | -0.16 |
| TAATCATA | 0.457 |
| GAGAGTAA | 0.0863 |
| CTTGACTA | 0.435 |
| ATTAATTG | 0.238 |
| CTACTGAG | 0.157 |
| ACTCACGA | 0.388 |
| GCCGTGCC | -0.24 |
| GACTCCCC | 0.405 |
| AGTCAATC | 0.426 |
| ATGGCTCC | 0.256 |
| GACTCCTC | 0.419 |
| ACGATTGA | 0.216 |
| AGTGACCG | -0.22 |
| ACTCACGG | 0.376 |
| AGCCATTG | 0.247 |
| TCTCGAAA | 0.0754 |
| GGTGAAAA | -0.106 |
| CCGACAAA | -0.0238 |
| CTGCGGTC | -0.245 |
| ATCAGTCG | 0.296 |
| AGGCCTGC | -0.27 |
| CGTTCCAC | -0.25 |
| TGCCCCAA | 0.0126 |

| Sequence | PBM E-score |
| --- | --- |
| ACTCATAA | 0.375 |
| GATGCTCC | -0.345 |
| CCTAGTCG | 0.263 |
| AGGTCGTA | 0.0488 |
| AGTAGTCA | 0.478 |
| TACAGTGA | 0.211 |
| AATCAGTC | 0.368 |
| GACTAGGC | 0.297 |
| AGAGTCAT | 0.492 |
| CGTCAATC | 0.17 |
| CGCGGACC | -0.262 |
| AAGATACG | -0.0653 |
| GACGAAGC | -0.0864 |
| GACTATTA | 0.379 |
| CGCTGAAC | -0.0322 |
| AATCAGGG | 0.271 |
| GAGTCTCC | 0.419 |
| ACAGTCGG | 0.181 |
| CTCGGCCC | -0.206 |
| AATGAGGA | -0.00162 |
| AGCCGGCA | -0.176 |
| ACTGATTA | 0.343 |
| ACGAGCGA | -0.0924 |
| ATCGGAGC | -0.0582 |
| CTCGATGC | -0.0842 |

| Sequence | PBM E-score |
| --- | --- |
| TAAAGTAA | 0.049 |
| GATAATCA | 0.384 |
| ATCACATC | 0.143 |
| GTAGAGCA | -0.0431 |
| CTTGACCC | -0.164 |
| GAATGCCA | -0.127 |
| ACAAGTCA | 0.374 |
| ATGTCAGA | -0.0808 |
| AATCAGCT | 0.389 |
| CTGCTAGA | 0.00564 |
| AGACTTAA | 0.195 |
| GGCAAGAC | -0.163 |
| ATGGTGCC | -0.358 |
| CATAGGCC | -0.158 |
| CGCTCATC | 0.0112 |
| AACTCCTA | -0.137 |
| ACAACTGC | -0.0478 |
| GGTCTTAC | 0.131 |
| ATGTAGTA | 0.0442 |
| TCATATGA | 0.393 |
| AACGGGAT | -0.185 |
| AGTCATGC | 0.487 |
| AAGCATGT | -0.0498 |
| CTCAGTCA | 0.436 |
| GGACTCCA | 0.176 |

| Sequence | PBM E-score |
| --- | --- |
| CGTCATGA | 0.253 |
| CCAGTCAG | 0.248 |
| AGAATCAT | 0.44 |
| ACGGGCTA | -0.288 |
| CGTGACGA | 0.0595 |
| ACACCCAA | -0.0135 |
| CCGACTTC | -0.0761 |
| AGTCAGAG | 0.428 |
| AAAGTCAA | 0.319 |
| CGCAATCA | 0.302 |
| CGTCAGAC | -0.124 |
| CCTTCGTA | -0.15 |
| CGTCAAAA | -0.0525 |
| GGTTGGGA | 0.00893 |
| ATTGAGTC | 0.479 |
| CAGTCAAA | 0.254 |
| CGGGAGTC | 0.413 |
| GTCCATAA | -0.161 |
| CTGAGTAC | 0.291 |
| ATGGGCTG | -0.0763 |
| GGAGGACC | -0.37 |
| GTTAGTGA | 0.171 |
| AATCATAT | 0.428 |
| ACTCTCAT | 0.112 |
| TATCATGA | 0.256 |

| Sequence | PBM E-score |
| --- | --- |
| GGGAATGA | 0.0959 |
| AATCAATG | 0.236 |
| CCCTCTGC | -0.226 |
| CATCATGA | 0.294 |
| CCCAGAGG | -0.276 |
| AATCTTCG | 0.25 |
| ACGAGTCG | 0.383 |
| CAAACGCA | -0.0486 |
| CGTCGTAG | 0.0225 |
| ATGATACA | 0.246 |
| CTAAACTA | 0.0923 |
| CAATTGCG | -0.0914 |
| CTTTAGCA | -0.154 |
| AAGGACCA | -0.026 |
| CGTTAGTC | 0.45 |
| GAGACTAA | 0.413 |
| AGTCATGG | 0.479 |
| ATTGATTC | 0.301 |
| ATGACTGG | 0.409 |
| AGTCAAGG | 0.392 |
| AAAGACAT | -0.156 |
| CACTACTC | 0.112 |
| AGCTAAGG | -0.317 |
| GAGAATCA | 0.392 |
| CATGTTCC | -0.138 |

| Sequence | PBM E-score |
| --- | --- |
| ATTGACGA | 0.188 |
| ACGCCACT | -0.186 |
| GAAGCCTA | -0.143 |
| CCAGACTA | 0.208 |
| AATTGTAG | 0.13 |
| AGTCTTAT | 0.383 |
| GACTTTAC | 0.234 |
| AACTCACG | 0.211 |
| AGGACTAG | 0.275 |
| CTTAGGCC | -0.115 |
| GAGCGTAA | 0.0724 |
| AGGTCACG | -0.143 |
| AATCACTA | 0.373 |
| AAAAGCCG | -0.213 |
| TGATTAAA | 0.418 |
| CTGCGGAC | -0.0565 |
| CGGTGGGC | -0.341 |
| GGTGTCGA | 0.046 |
| AAGAAACG | -0.028 |
| AAGATGAC | 0.312 |
| ACAGTCAA | 0.319 |
| AATCATGA | 0.43 |
| GACGTCGA | -0.14 |
| CACTCCTA | -0.0701 |
| CGGTAGTC | 0.409 |

| Sequence | PBM E-score |
| --- | --- |
| ATTGACTG | 0.275 |
| AATGGCAC | -0.231 |
| GTCCGCAA | 0.00032 |
| GCTACTAA | -0.101 |
| GGAGTCCA | 0.243 |
| AAAACTAA | 0.134 |
| CCGAGTCG | 0.261 |
| AAGGGGCC | -0.145 |
| ACTCATTA | 0.372 |
| CGGACTGA | 0.178 |
| AAGAGTCG | 0.423 |
| GGGTGGGA | -0.139 |
| GCACTCAC | 0.0283 |
| GGCAGTAA | 0.0188 |
| CTCTTTGC | -0.0733 |
| CCTGACTC | 0.481 |
| AAACATTG | -0.0364 |
| ACGTCCGG | -0.217 |
| CCTTCTGA | -0.0564 |
| GTTCCAAA | -0.00663 |
| CGTGGACA | -0.323 |
| ACGCGTGC | -0.0231 |
| CAGGCATG | -0.133 |
| AATGACTA | 0.487 |
| AGCCATGG | 0.268 |

| Sequence | PBM E-score |
| --- | --- |
| ACCGCGGG | 0.0814 |
| ATAGTCGC | 0.389 |
| AGATCTAA | -0.0235 |
| AAGTCTTA | 0.213 |
| CTTACGTA | 0.131 |
| CCCATCTA | -0.0727 |
| ATGACTTC | 0.469 |
| ACCCCAAT | -0.114 |
| GAGGACAA | -0.195 |
| AACTCTTA | 0.0866 |
| CGTGTATA | 0.0534 |
| GAATCTCA | 0.101 |
| ACAGAGTG | 0.0565 |
| CGGTTACC | 0.0378 |
| AACTCTGA | 0.186 |
| GTCGCTCA | 0.171 |
| AATCAAGA | 0.235 |
| GAACAGCA | -0.175 |
| AGACAGCC | -0.181 |
| CTCGAGTA | 0.109 |
| GCAGTCCC | -0.00282 |
| GAAGACTA | 0.444 |
| CGACTACG | 0.337 |
| CTCTGTCC | -0.14 |
| GAAAGTTA | 0.137 |

| Sequence | PBM E-score |
| --- | --- |
| AACGACTG | 0.133 |
| AAAAGTCT | 0.0759 |
| CGTCATGC | -0.173 |
| CTTGACAA | 0.113 |
| AACAACAT | -0.0999 |
| CTCCCGAG | 0.0821 |
| CCCAGTCA | 0.316 |
| CCCCGTAA | -0.0314 |
| AAAAGACA | -0.0266 |
| GACGGCAA | -0.0972 |
| CAACACAC | 0.0236 |
| ACTGTTGC | -0.0887 |
| AGTCGCTA | 0.371 |
| ACATACAC | 0.0835 |
| GGTGACGA | -0.0961 |
| AGTCTCCC | 0.382 |
| CACTTAGA | 0.0684 |
| GAGACAGC | 0.136 |
| AGTTTTGC | 0.0632 |
